Our source for the sensor-assay potency score (higher = more potent) values is the OligoGym collection.
Further: reference of the scale not given here.

The target in the first test is HIP1R. Put plainly: pooled miR-30 sensor sort-seq; sequence = guide strand. The settings on record: shRNA.
On to TTGATGGCTTTGCTGATGCTGA, for which the sensor-assay potency score (higher = more potent) was -1.07.
On the same count and under the same terms, the result for TTGGTCAGCAGCAGCTTGGTGT reads -0.763.
On the same count and under the same terms, the result for ATGTTGTTGACATCGGTCCCAG reads -0.946; that for TTGAACAGGAGCTTGACCGTGT, 0.954; that for TAATCAAACATCTCCACAGTGA, -0.629.

For the next test, the target named is HIST1H2BM. The description is as above. The settings on record: shRNA.
The sequence TTGTACACATACACAGAGTAGC had a sensor-assay potency score (higher = more potent) of -0.844.
TAGCAGTAGGCGCACGGCCGTC gave a sensor-assay potency score (higher = more potent) of -1.42.
Same read-out and setting: the result for TACACATACACAGAGTAGCTCT reads -0.419.
The same measure, in the same setting: the result for TTCCATCCTTCTTCTGAGCCTT reads -0.589; that for TACACAGAGTAGCTCTCCTTGC, -0.828; that for TTGTTAATGGCCTTCTTGGAGC, -1.15.
Same read-out and setting: the same measure for TTTGCGCTTCTTTCCATCCTTC: -0.136; for TTAATGGCCTTCTTGGAGCCTT: -0.535; for TCCATCCTTCTTCTGAGCCTTG: -1.16.
ATACACAGAGTAGCTCTCCTTG had a sensor-assay potency score (higher = more potent) of -0.936.
Same read-out and setting: the result for TAGCCTTGGAAGAGATGCCGGT reads -0.26.
Still for that read-out and setting: the same measure for TTCTTTCCATCCTTCTTCTGAG: -0.665.

Another test addresses HIST1H2BN. The description is as above. The settings on record: shRNA.
TACACGTACACGGAGTAGCTCT came in with a sensor-assay potency score (higher = more potent) of -0.756.
Still for that read-out and setting: the same measure for TTCTGGGCCTTTGTCACTGCCT: -1.05; for TTGTACACGTACACGGAGTAGC: -0.485; for TCTTCTGGGCCTTTGTCACTGC: -0.0714.
The same measure, in the same setting: the result for TTGGAGCCTTTCTTCGGGGCAG reads -0.909; that for TTGCCGTCCTTCTTCTGGGCCT, -0.777; that for TGGCCTTGGACGAGATACCGGT, -1.2.
The same measure, in the same setting: the same measure for TTCTTCTGGGCCTTTGTCACTG: -0.654; for TTGGACGAGATACCGGTGTCGG: -1.16.
Regarding TTTGTCACTGCCTTCTTGGAGC, the sensor-assay potency score (higher = more potent) was -0.47.
With TTCTTGGAGCCTTTCTTCGGGG, the sensor-assay potency score (higher = more potent) is -0.852.
The same measure, in the same setting: the same measure for TCGAAGATGTCATTGACGAAGG: -1.38; for TCACTGCCTTCTTGGAGCCTTT: -1.34.

The target in a further test is HIST1H4A. The test is described as above. The settings on record: shRNA.
TATAGGTGACAGCGTCACGGAT displayed a sensor-assay potency score (higher = more potent) of -1.01.
The same measure, in the same setting: the same measure for AACACCTTGAGCACCCCGCGAG: -0.99; for TGACTGTCTTGCGCTTGGCGTG: -1.68; for ATAGGTGACAGCGTCACGGATC: -0.773.
The same measure, in the same setting: the result for ATGTTGTCACGCAACACCTTGC reads -1.02; that for AAAAACACCTTGAGCACCCCGC, 0.101.
Same read-out and setting: the same measure for TGTCACGCAACACCTTGCGGTG: -1.69; for TTGTCACGCAACACCTTGCGGT: -0.404; for TCACGCAACACCTTGCGGTGGC: 0.266.
Turning to TAGATCAGACCAGAGATCCGCT, the sensor-assay potency score (higher = more potent) came to 0.162.
